The supplement of paper PMC10849652
About 8,800 targets were measured; listed, in parts, are those with a hit and a random draw of the rest. About 0.5% of all pairs of compound and target were hits. A number with no mark means an inactive call.

How the values were obtained:
Test in all cases: log2 fold change, soluble protein after heating vs DMSO (PISA); higher = thermal stabilisation; K562 lysate, 10 uM; active = over 0.2 and 3.5 SD of the protein, either way, in both replicates (recomputed)
alvocidib = compound: CN1CC[C@H](c2c(O)cc(O)c3c(=O)cc(-c4ccccc4Cl)oc23)[C@H](O)C1 [alvocidib]
How it was run: (§1)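 K562 pellets were dounce-homogenised in PBS pH 7.4 with 1 mM MgCl2, and the crude extract at 1 mg/mL protein was treated with 10 μM compound for 30 min. Aliquots were heated for 3 min across 48°C-58°C, pooled, and brought to 0.5% NP-40 at 4°C; soluble protein was the supernatant after 21,000xg for 90 min. Soluble protein was quantified by TMTpro 16plex LC-MS/MS with channel sums equalised, and reported as log2 fold change in thermal stability against DMSO controls, with values from duplicates.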

Tubastatin A = compound: CN1CCc2c(c3ccccc3n2Cc2ccc(C(=O)NO)cc2)C1 [Tubastatin A]
How it was run: as §1

[1] = compound: CNC(=O)C1=CC=CC=C1NC2=NC(=NC=C2Cl)NC3=C(C=C(C=C3)N4CCOCC4)OC
How it was run: as §1

defactinib = compound: CNC(=O)c1ccc(Nc2ncc(C(F)(F)F)c(NCc3nccnc3N(C)S(C)(=O)=O)n2)cc1 [defactinib]
How it was run: as §1

[2] = compound: CNc1nc(-c2ccc3c(N)n[nH]c3c2)cc(N2C[C@@H](C(=O)NC3CCCCC3)CC[C@H]2C)n1
How it was run: as §1

encorafenib = compound: COC(=O)N[C@@H](C)CNc1nccc(-c2cn(C(C)C)nc2-c2cc(Cl)cc(NS(C)(=O)=O)c2F)n1 [encorafenib]
How it was run: as §1

[3] = compound: COC(=O)[C@H](CCSC)NC(=O)C1=C(C=C(C=C1)NC[C@H](CS)N)C2=CC=CC=C2
How it was run: as §1

alisertib = compound: COc1cc(Nc2ncc3c(n2)-c2ccc(Cl)cc2C(c2c(F)cccc2OC)=NC3)ccc1C(=O)O [alisertib]
How it was run: as §1

[4] = compound: COc1cc2nc(-c3cc(F)ccc3O)nc(N[C@@H]3CNC[C@H]3C(C)(C)O)c2cc1OC
How it was run: as §1

gefitinib = compound: COc1cc2ncnc(Nc3ccc(F)c(Cl)c3)c2cc1OCCCN1CCOCC1 [gefitinib]
How it was run: as §1

lapatinib = compound: CS(=O)(=O)CCNCc1ccc(-c2ccc3ncnc(Nc4ccc(OCc5cccc(F)c5)c(Cl)c4)c3c2)o1 [lapatinib]
How it was run: as §1

pictilisib = compound: CS(=O)(=O)N1CCN(Cc2cc3nc(-c4cccc5[nH]ncc45)nc(N4CCOCC4)c3s2)CC1 [pictilisib]
How it was run: as §1

crizotinib = compound: C[C@@H](Oc1cc(-c2cnn(C3CCNCC3)c2)cnc1N)c1c(Cl)ccc(F)c1Cl [crizotinib]
How it was run: as §1

[5] = compound: C[C@H](C1=CC=C(C=C1)C(=O)NC2=C3C=CNC3=NC=C2)N
How it was run: as §1

duvelisib = compound: C[C@H](Nc1ncnc2nc[nH]c12)c1cc2cccc(Cl)c2c(=O)n1-c1ccccc1 [duvelisib]
How it was run: as §1

gandotinib = compound: Cc1cc(Nc2cc(CN3CCOCC3)c3nc(C)c(Cc4ccc(Cl)cc4F)n3n2)n[nH]1 [gandotinib]
How it was run: as §1

tozasertib = compound: Cc1cc(Nc2cc(N3CCN(C)CC3)nc(Sc3ccc(NC(=O)C4CC4)cc3)n2)n[nH]1 [tozasertib]
How it was run: as §1

doramapimod = compound: Cc1ccc(-n2nc(C(C)(C)C)cc2NC(=O)Nc2ccc(OCCN3CCOCC3)c3ccccc23)cc1 [doramapimod]
How it was run: as §1

bafetinib = compound: Cc1ccc(NC(=O)c2ccc(CN3CC[C@H](N(C)C)C3)c(C(F)(F)F)c2)cc1Nc1nccc(-c2cncnc2)n1 [bafetinib]
How it was run: as §1

[6] = compound: Cc1cccc(CC(=O)N2CCc3c2ccc(-c2cn(C)c4ncnc(N)c24)c3F)n1
How it was run: as §1

Sequence of UniProt Q3SY69 (Q3SY69 whole entry, looked up): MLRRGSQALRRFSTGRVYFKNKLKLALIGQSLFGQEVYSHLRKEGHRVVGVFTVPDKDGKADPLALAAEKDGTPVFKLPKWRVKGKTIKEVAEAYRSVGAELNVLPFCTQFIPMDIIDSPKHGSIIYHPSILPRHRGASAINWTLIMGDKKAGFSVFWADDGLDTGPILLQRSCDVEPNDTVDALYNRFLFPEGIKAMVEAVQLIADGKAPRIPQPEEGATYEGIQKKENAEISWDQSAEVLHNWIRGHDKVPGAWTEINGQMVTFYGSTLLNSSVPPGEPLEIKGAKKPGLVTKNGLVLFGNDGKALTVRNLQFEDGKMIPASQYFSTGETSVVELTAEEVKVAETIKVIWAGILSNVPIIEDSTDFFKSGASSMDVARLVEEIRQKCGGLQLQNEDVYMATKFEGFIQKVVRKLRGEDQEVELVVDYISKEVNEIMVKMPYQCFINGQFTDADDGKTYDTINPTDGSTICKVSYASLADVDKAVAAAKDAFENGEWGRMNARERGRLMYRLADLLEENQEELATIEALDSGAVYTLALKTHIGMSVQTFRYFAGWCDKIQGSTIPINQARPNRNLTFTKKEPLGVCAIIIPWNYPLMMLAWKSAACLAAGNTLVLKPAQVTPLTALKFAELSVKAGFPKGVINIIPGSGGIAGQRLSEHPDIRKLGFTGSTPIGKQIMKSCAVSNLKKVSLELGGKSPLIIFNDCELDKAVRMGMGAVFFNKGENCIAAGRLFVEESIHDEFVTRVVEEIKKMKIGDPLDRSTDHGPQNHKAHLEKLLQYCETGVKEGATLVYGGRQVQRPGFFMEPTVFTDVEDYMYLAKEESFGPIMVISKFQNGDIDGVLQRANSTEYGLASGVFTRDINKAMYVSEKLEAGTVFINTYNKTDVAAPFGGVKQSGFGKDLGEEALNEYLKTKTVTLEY
Sequence of UniProt Q8N6T3 (Q8N6T3 whole entry, looked up): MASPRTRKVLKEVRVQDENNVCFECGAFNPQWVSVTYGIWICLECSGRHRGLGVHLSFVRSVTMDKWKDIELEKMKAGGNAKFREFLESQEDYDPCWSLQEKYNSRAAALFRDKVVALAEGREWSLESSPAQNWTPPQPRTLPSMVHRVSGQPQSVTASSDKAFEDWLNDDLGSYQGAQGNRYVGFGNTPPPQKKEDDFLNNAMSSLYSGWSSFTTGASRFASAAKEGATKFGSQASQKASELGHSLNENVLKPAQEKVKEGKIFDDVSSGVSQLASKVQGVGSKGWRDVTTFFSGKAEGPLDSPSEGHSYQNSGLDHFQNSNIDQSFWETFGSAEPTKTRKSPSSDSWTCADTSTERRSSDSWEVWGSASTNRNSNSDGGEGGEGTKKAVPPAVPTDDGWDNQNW
Sequence of UniProt Q6NXE6 (Q6NXE6 whole entry, looked up): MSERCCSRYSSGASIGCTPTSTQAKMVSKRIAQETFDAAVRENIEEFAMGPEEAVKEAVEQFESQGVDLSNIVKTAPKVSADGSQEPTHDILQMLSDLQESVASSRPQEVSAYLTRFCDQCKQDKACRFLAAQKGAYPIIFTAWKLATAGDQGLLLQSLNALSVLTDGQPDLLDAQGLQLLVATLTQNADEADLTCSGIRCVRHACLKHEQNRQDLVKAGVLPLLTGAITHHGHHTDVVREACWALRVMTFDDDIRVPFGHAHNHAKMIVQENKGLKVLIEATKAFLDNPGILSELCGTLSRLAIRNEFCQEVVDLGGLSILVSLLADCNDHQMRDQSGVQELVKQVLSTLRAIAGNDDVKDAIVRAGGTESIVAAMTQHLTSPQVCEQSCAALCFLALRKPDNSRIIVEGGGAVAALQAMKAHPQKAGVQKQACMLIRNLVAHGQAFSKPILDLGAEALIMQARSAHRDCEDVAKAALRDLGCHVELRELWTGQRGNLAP
Sequence of UniProt P55263 (P55263 whole entry, looked up): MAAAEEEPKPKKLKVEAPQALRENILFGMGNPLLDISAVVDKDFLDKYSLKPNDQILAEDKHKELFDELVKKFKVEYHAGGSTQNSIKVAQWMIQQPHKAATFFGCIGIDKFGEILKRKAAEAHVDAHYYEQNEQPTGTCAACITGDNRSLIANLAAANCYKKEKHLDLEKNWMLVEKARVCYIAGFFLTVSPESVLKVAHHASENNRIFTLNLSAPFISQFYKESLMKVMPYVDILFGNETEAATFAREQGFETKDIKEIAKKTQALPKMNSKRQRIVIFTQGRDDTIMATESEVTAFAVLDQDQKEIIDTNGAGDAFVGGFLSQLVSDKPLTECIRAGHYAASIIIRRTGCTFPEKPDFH
Sequence of UniProt O00170 (O00170 whole entry, looked up): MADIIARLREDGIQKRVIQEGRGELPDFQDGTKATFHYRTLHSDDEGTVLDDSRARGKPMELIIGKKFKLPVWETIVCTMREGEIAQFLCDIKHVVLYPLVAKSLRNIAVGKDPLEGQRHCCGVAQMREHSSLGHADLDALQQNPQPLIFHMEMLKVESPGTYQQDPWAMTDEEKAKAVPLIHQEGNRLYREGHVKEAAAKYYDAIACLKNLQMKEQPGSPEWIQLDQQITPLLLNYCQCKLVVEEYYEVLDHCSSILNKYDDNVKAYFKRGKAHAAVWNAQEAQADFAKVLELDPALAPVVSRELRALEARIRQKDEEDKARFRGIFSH
Sequence of UniProt O43182 (O43182 whole entry, looked up): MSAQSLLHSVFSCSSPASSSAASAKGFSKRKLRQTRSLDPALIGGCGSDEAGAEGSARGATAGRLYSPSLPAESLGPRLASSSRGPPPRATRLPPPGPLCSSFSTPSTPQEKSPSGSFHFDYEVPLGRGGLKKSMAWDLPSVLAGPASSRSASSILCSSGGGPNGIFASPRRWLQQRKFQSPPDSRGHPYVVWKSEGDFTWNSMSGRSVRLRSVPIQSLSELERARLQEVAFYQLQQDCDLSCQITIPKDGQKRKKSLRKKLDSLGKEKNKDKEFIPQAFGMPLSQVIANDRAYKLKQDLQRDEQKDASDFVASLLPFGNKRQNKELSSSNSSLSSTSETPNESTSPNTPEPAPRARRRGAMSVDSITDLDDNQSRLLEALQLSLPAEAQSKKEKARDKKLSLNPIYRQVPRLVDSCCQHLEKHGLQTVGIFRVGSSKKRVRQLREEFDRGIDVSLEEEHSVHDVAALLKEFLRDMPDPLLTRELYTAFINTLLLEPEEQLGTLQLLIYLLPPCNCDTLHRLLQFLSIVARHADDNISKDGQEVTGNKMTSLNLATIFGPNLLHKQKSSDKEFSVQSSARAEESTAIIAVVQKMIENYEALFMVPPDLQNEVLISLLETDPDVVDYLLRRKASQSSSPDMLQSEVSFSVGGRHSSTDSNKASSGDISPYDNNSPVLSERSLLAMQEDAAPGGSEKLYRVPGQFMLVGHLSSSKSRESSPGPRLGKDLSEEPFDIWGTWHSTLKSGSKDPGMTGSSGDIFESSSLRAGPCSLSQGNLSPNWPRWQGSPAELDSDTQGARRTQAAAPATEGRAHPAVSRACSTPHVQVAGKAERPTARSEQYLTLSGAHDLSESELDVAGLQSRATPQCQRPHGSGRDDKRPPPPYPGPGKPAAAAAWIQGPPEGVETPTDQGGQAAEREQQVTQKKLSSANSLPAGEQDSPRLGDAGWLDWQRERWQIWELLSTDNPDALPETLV
Sequence of UniProt P17707 (P17707 whole entry, looked up): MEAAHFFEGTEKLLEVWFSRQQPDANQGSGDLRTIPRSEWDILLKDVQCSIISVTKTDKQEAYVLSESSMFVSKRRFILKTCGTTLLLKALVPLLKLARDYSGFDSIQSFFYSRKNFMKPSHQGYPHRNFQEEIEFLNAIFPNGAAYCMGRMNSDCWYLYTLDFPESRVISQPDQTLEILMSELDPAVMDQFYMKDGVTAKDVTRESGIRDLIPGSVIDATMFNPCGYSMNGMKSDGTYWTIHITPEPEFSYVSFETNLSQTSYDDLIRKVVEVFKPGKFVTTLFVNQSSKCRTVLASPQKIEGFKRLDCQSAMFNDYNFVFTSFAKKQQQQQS
Sequence of UniProt Q9BTT0 (Q9BTT0 whole entry, looked up): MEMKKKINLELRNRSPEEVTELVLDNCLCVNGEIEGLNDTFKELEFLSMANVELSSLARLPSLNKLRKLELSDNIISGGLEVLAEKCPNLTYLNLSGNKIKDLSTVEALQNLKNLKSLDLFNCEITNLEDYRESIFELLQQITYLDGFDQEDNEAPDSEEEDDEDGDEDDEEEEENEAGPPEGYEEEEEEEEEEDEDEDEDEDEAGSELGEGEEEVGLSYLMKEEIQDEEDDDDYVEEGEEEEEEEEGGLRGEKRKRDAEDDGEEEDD
Sequence of UniProt Q13155 (Q13155 whole entry, looked up): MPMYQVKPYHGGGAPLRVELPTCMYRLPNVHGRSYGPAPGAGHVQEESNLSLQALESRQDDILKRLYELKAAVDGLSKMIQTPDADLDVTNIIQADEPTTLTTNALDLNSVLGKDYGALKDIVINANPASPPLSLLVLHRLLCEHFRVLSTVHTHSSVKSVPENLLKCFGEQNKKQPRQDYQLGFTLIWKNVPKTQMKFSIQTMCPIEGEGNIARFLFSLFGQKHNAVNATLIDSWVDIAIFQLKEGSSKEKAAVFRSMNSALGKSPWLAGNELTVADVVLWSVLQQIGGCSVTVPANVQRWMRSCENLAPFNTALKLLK
Sequence of UniProt P09110 (P09110 whole entry, looked up): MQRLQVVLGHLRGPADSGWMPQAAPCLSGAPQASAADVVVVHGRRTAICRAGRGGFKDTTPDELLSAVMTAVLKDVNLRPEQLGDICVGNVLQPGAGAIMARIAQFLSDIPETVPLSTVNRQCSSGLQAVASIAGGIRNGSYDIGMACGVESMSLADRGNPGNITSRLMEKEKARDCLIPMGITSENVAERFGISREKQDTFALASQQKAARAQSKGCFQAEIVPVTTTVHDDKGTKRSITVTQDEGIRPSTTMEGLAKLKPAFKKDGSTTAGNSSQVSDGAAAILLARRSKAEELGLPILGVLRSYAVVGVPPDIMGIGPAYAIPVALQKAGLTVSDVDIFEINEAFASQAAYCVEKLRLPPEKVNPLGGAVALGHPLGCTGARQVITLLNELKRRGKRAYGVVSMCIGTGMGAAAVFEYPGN

Target | log2 fold change (alvocidib) | log2 fold change (Tubastatin A) | log2 fold change [1] | log2 fold change (defactinib) | log2 fold change [2] | log2 fold change (encorafenib) | log2 fold change [3] | log2 fold change (alisertib) | log2 fold change [4] | log2 fold change (gefitinib) | log2 fold change (lapatinib) | log2 fold change (pictilisib) | log2 fold change (crizotinib) | log2 fold change [5] | log2 fold change (duvelisib) | log2 fold change (gandotinib) | log2 fold change (tozasertib) | log2 fold change (doramapimod) | log2 fold change (bafetinib) | log2 fold change [6]
AGPS (UniProt O00116) | -0.011 | 0.039 | -0.046 | -0.003 | 0.011 | -0.005 | -0.125 | 0.035 | -0.03 | -0.002 | -0.017 | -0.049 | -0.02 | -0.033 | -0.011 | 0.019 | 0.015 | 0.025 | 0.002 | 0.083
AIMP2 (UniProt Q13155) | 0.037 | -0.11 | 0.006 | -0.01 | -0.007 | -0.02 | 0.093 | 0.011 | -0.028 | -0.088 | -0.006 | 0.015 | -0.047 | 0.05 | -0.018 | -0.12 | 0.041 | 0.029 | -0.03 | -0.032
ALDH1L2 (UniProt Q3SY69) | -0.04 | -0.03 | -0.028 | -0.04 | -0.021 | -0.002 | 0.288 (active) | -0.039 | 0.039 | 0.017 | 0.029 | -0.01 | -0.032 | -0.066 | 0.003 | 0.039 | 0.032 | 0.005 | -0.029 | 0.083
AMD1 (UniProt P17707) | -0.039 | -0.084 | 0.071 | -0.003 | 0.008 | -0.08 | -0.107 | 0.027 | 0.261 | 0.041 | -0.125 | 0.056 | 0.035 | -0.099 | 0.12 | 0.107 | 0.05 | 0.316 | -0.07 | 0.048
AMPD3 isoform 4 (UniProt Q01432) | 0.012 | 0.027 | 0.015 | 0.011 | -0.034 | -0.013 | 0.103 | 0.008 | -0.068 | 0.012 | 0.037 | -0.015 | 0.014 | 0.109 | -0.053 | -0.057 | 0.001 | 0.002 | -0.002 | -0.047
ARMC6 (UniProt Q6NXE6) | 0 | -0.171 | 0 | -0.003 | -0.103 | 0.037 | 0.234 (active) | 0.005 | -0.014 | 0.041 | 0 | -0.015 | -0.022 | 0.012 | -0.027 | -0.067 | 0.024 | 0 | -0.016 | -0.009
ACAA1 (UniProt P09110) | -0.027 | 0.043 | 0.008 | 0.008 | 0.093 | -0.021 | 0.012 | -0.035 | 0.01 | 0.015 | 0.017 | -0.005 | 0.014 | -0.015 | -0.014 | 0.056 | -0.043 | -0.001 | 0.045 | -0.011
ABL2 (UniProt P42684) | 0.007 | -0.04 | 0.082 | 0.066 | -0.108 | 0.092 | -0.068 | -0.123 | -0.009 | -0.176 | -0.053 | -0.029 | 0.367 | -0.216 | 0.079 | 0.228 | 0.273 | -0.04 | 0.439 | 0
ADK (UniProt P55263) | 0.246 | -0.025 | 0.178 | 0.026 | 0 | -0.048 | 0.068 | -0.063 | -0.015 | 0.158 | 0.154 | 0.169 | 0.235 | -0.007 | 0.059 | 0.532 (active) | -0.005 | 0.014 | 0.292 | -0.064
AIP (UniProt O00170) | 0.164 | 0.003 | 0.037 | 0.004 | 0.015 | -0.008 | 0.043 | -0.039 | -0.002 | -0.032 | -0.004 | -0.026 | 0.021 | 0.41 (active) | -0.031 | -0.019 | -0.012 | -0.022 | 0.055 | -0.043
ANP32E (UniProt Q9BTT0) | 0 | 0.079 | -0.007 | -0.018 | 0.056 | -0.037 | -0.008 | -0.019 | 0.007 | -0.061 | -0.026 | 0.003 | 0.007 | -0.017 | 0.015 | 0.013 | 0.041 | -0.017 | -0.003 | -0.032
AARS2 (UniProt Q5JTZ9) | 0.064 | -0.093 | -0.011 | -0.05 | -0.017 | 0.006 | 0.106 | 0.02 | -0.119 | -0.02 | 0.007 | 0.01 | -0.046 | 0.072 | 0.012 | -0.121 | 0.039 | 0.034 | -0.041 | 0.019
AHCYL1 (UniProt O43865) | 0.025 | -0.096 | 0.051 | 0.06 | 0.037 | 0.01 | 0.009 | -0.041 | -0.003 | -0.012 | -0.001 | 0.008 | -0.028 | -0.012 | 0.043 | -0.067 | -0.031 | 0.013 | -0.047 | 0.001
APAF1 (UniProt O14727) | -0.006 | -0.174 | -0.026 | -0.015 | 0.008 | -0.017 | 0.129 | -0.027 | 0.061 | 0.017 | 0.022 | -0.068 | -0.09 | -0.015 | -0.011 | -0.058 | -0.025 | 0.05 | 0.02 | 0.061
ARHGAP6 (UniProt O43182) | 0.003 | -0.201 | 0.129 | 0.012 | -0.017 | 0.06 | 0.063 | 0.017 | -0.012 | -0.069 | 0.006 | 0.012 | -0.038 | 0.106 | 0.001 | -0.097 | 0.004 | -0.003 | -0.055 | -0.022
ARFGAP1 (UniProt Q8N6T3) | -0.001 | -0.008 | 0.105 | 0.115 | 0.025 | 0.355 | -0.054 | 0.245 | 0.097 | 0.209 | 0.002 | 0.175 | 0.031 | -0.077 | -0.054 | 1.08 (active) | -0.011 | 0.202 | -0.157 | 0.202
